SMILES strings stand for the structures. Compounds without any hit were thinned out: in the full panel of roughly 83,000, 20% have a hit.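 Values shown are percent growth following 48 h exposure of cells in 96-well plates to a single concentration of compound; below 10 was considered active.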 A number with no mark means an inactive call. Activity calls are given as the source filed them.

Some test systems named below: HCT-15 colon; HT29 colon; SNB-75 CNS; SNB-19 CNS; U251 CNS; PC-3 prostate; SK-MEL-5 melanoma; UACC-62 melanoma; LOX IMVI melanoma; SK-MEL-28 melanoma; SK-MEL-2 melanoma; EKVX NSCLC; SN12C renal; TK-10 renal; ACHN renal; A498 renal; CCRF-CEM leukemia; MOLT-4 leukemia; CAKI-1 renal; UO-31 renal.
Experiment in all cases: NCI-60 one-dose screen, 48 h (100 = growth as untreated, 0 = no growth, -100 = all killed)
Conditions in all cases: 10 µM unless noted

For `[2H]C1([2H])NC([2H])([2H])C([2H])([2H])N(c2ccc(Nc3ncc4cc(C(=O)N(C)C)n(C5CCCC5)c4n3)nc2)C1([2H])[2H]`, the growth in the test on HCT-15 colon is 85%; in the test with HT29 colon, 34%; in the test on SNB-75 CNS, 65.5%; in the test with SNB-19 CNS, 64.3%; with U251 CNS it was 61.4%; in the test with PC-3 prostate, 62.3%. In addition, the growth in the test with SK-MEL-5 melanoma was 78.3%; with UACC-62 melanoma it was 78.7%; with LOX IMVI melanoma it was 49.2%; in the test on SK-MEL-28 melanoma, 88.6%; in the test on SK-MEL-2 melanoma it was 94.3%; in the test with EKVX NSCLC, 65.2%. In addition, the growth in the test on SN12C renal was 74.9%; with TK-10 renal, 43%; in the test on ACHN renal it was 57.4%; in the test on A498 renal, 66.5%; in the test with CCRF-CEM leukemia it was 54.1%; in the test with MOLT-4 leukemia, 8.74% (active).
Regarding `COc1ccncc1C#Cc1cncc(C(=O)Nc2ccc(CN3CCN(C)CC3)c(C(F)(F)F)c2)c1`, the growth is 16.9% in the test on HCT-15 colon; 15.2% in the test with HT29 colon; 65.7% with SNB-75 CNS; 70.1% in the test with SNB-19 CNS; 62% with U251 CNS; 42.4% in the test on PC-3 prostate. In addition, the growth was 34.2% with SK-MEL-5 melanoma; 26.4% in the test with UACC-62 melanoma; -6.87% (active) in the test with LOX IMVI melanoma; 18.2% in the test with SK-MEL-28 melanoma; -0.485% (active) in the test with SK-MEL-2 melanoma; 38.4% in the test with EKVX NSCLC. In addition, the growth in the test with SN12C renal is 17.7%; with TK-10 renal, 50.6%; in the test with CAKI-1 renal, 15.4%; with A498 renal it was 28.9%; with CCRF-CEM leukemia it was 12.3%; with MOLT-4 leukemia it was 22.5%.
On to `Cc1n[nH]c(C)c1-c1c(C)n[nH]c1C`, for which the growth in the test on HCT-15 colon is -13.6% (active); in the test with HT29 colon, 7.37% (active); in the test on SNB-75 CNS, 35.2%; with SNB-19 CNS, 28.3%; with U251 CNS, 1.27% (active); with PC-3 prostate, 17.8%. The growth was 0.89% (active) in the test on SK-MEL-5 melanoma; 7.89% (active) in the test on UACC-62 melanoma; -64.3% (active) in the test with LOX IMVI melanoma; 11.9% in the test on SK-MEL-28 melanoma; 29.9% with SK-MEL-2 melanoma; 18.2% in the test on EKVX NSCLC. Further, the growth is 9.52% (active) in the test on SN12C renal; -47.7% (active) with ACHN renal; -36% (active) in the test with CAKI-1 renal; 12.3% in the test on CCRF-CEM leukemia; 0.721% (active) with MOLT-4 leukemia.
As for `N#CSCC1CC(O)(c2ccccc2)C(c2ccccc2)C(c2ccc(F)cc2)O1` (centres undefined), the growth is 42.6% in the test on HCT-15 colon; 0.506% (active) in the test on HT29 colon; 62.6% with SNB-75 CNS; 76.8% with SNB-19 CNS; 32.4% with U251 CNS; 15.9% in the test on PC-3 prostate. Also, the growth was 57.3% with SK-MEL-5 melanoma; 41.2% in the test on UACC-62 melanoma; -1.61% (active) in the test on LOX IMVI melanoma; -15.5% (active) in the test with SK-MEL-28 melanoma; 53.6% in the test with SK-MEL-2 melanoma; 14% in the test on EKVX NSCLC. Also, the growth with SN12C renal was -26.9% (active); in the test with TK-10 renal, 0.365% (active); in the test on ACHN renal it was 25.2%; in the test with CAKI-1 renal it was 15.2%; in the test with CCRF-CEM leukemia, 12.2%; in the test with MOLT-4 leukemia it was -22% (active).
For the molecule `CCCCCN1C=C/C(=C\C(=O)N(C)c2cccc3ccccc23)c2ccccc21`, the growth in the test with HCT-15 colon was 101%; with HT29 colon it was 90%; in the test with SNB-75 CNS, 103%; in the test with SNB-19 CNS, 99.7%; in the test on U251 CNS, 95.8%; in the test on PC-3 prostate it was 94.4%. In addition, the growth was 98.3% with SK-MEL-5 melanoma; 87.4% in the test with UACC-62 melanoma; 97.8% in the test with LOX IMVI melanoma; 107% with SK-MEL-28 melanoma; 109% in the test on SK-MEL-2 melanoma; 89.1% with EKVX NSCLC. Also, the growth in the test on UO-31 renal is 82.5%; in the test with TK-10 renal, 105%; with ACHN renal, 104%; with CAKI-1 renal, 89.8%; with CCRF-CEM leukemia it was 89.5%; in the test on MOLT-4 leukemia, 99%.
For `O=C(CCN1CCCC1)Nc1ccc2c(Nc3ccccc3)c3ccccc3nc2c1`, the growth in the test with HCT-15 colon was -3.61% (active); in the test with HT29 colon it was 4.21% (active); with SNB-75 CNS, 10.9%; in the test with SNB-19 CNS, 18.4%; with U251 CNS it was 0.528% (active); with PC-3 prostate, 19.9%. Moreover, the growth in the test with SK-MEL-5 melanoma is 40.4%; in the test with UACC-62 melanoma it was 30.3%; in the test on LOX IMVI melanoma, -55.3% (active); with SK-MEL-28 melanoma it was 62.3%; in the test with SK-MEL-2 melanoma it was 41.4%; with EKVX NSCLC, 59.3%. The growth in the test with SN12C renal is 13.3%; in the test on TK-10 renal, 1.74% (active); with ACHN renal it was 1.77% (active); in the test with CAKI-1 renal, -11.9% (active); in the test on CCRF-CEM leukemia, -8.84% (active); in the test with MOLT-4 leukemia it was -4.75% (active).
For the molecule `Fc1ccc(C2CC(c3cccc(Nc4ccncc4)c3)=NN2c2ccccc2)cc1` (centres undefined), the growth with HCT-15 colon is 2.73% (active); with HT29 colon, 0.645% (active); in the test on SNB-75 CNS, 68.2%; with SNB-19 CNS, 79%; with U251 CNS it was 18.9%; with PC-3 prostate, 40.6%. Moreover, the growth in the test on SK-MEL-5 melanoma was 76.4%; with UACC-62 melanoma it was 88.8%; in the test with LOX IMVI melanoma, 29.8%; in the test on SK-MEL-28 melanoma, -57% (active); in the test on SK-MEL-2 melanoma it was 90.2%; with EKVX NSCLC it was 90.1%. Also, the growth in the test with UO-31 renal is 62.8%; in the test with TK-10 renal, 80.3%; in the test on ACHN renal, 75.3%; in the test on CAKI-1 renal, 48.1%; in the test with A498 renal, 85.2%; in the test on CCRF-CEM leukemia, 32.4%. Moreover, the growth with MOLT-4 leukemia is 5.35% (active).
On to `CCOC(=O)c1c(O)cc(-c2ccccc2)cc1-c1sc(N(C)Cc2ccccc2)nc1Cl`, for which the growth with HCT-15 colon was 101%; in the test with HT29 colon it was 110%; in the test with SNB-75 CNS, 89.9%; in the test on SNB-19 CNS it was 101%; in the test on U251 CNS it was 98%; in the test with PC-3 prostate it was 97%. Also, the growth is 101% with SK-MEL-5 melanoma; 92.6% in the test with UACC-62 melanoma; 97% in the test with LOX IMVI melanoma; 101% in the test on SK-MEL-28 melanoma; 101% with SK-MEL-2 melanoma; 101% in the test on EKVX NSCLC. Besides, the growth with SN12C renal was 97.3%; in the test with TK-10 renal, 108%; with CAKI-1 renal, 87.9%; with A498 renal, 108%; in the test on CCRF-CEM leukemia it was 96.3%; in the test with MOLT-4 leukemia, 94.4%.

(Values after PubChem BioAssay (NCI).)
